Screening results from PubChem.
SKKanGAS inh – SKKanGAS growth inhibition; 300,000 tested, 1.3% active; S. pyogenes SKKanGAS, kanamycin growth, BacTiter-Glo, 6 h; inhibition, % at 7.5 µM; AID 1662;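 active = mean replicate score, as percent of positive control median, at least 50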;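 also: strain carries kanamycin resistance gene driven by streptokinase promoter and grows in 40 µg/ml kanamycin; loss of luminescence reflects streptokinase promoter inhibition or plain growth inhibition; 0% = median of DMSO wells and 100% = positive control at its reference dose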
TIM10 inh – TIM10 yeast growth inhibition; S. cerevisiae TIM10 strain growth, BacTiter-Glo luminescence, 24 h; inhibition, % at 10 µM; 330,000 tested, 1.4% active; AID 463195;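 active = inhibition of 40% or more at the single tested concentration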;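 also: wild-type TIM10 isogenic control strain grown at permissive 25 °C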
tim10-1 inh – inhibits growth of tim10-1 mutant yeast. S. cerevisiae tim10-1 ts strain growth, BacTiter-Glo, 24 h. inhibition, % at 20 µM. 330,000 tested, 2.2% active. AID 463190;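 active = inhibition of at least 40%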;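 also: mutant grown at 25 °C; 0% = DMSO wells with yeast and 100% = wells holding no yeast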
PfHsp90 set2 – reduces growth (ATP signal) of yeast expressing P. falciparum Hsp90. S. cerevisiae expressing PfHsp90, BacTiter-Glo ATP, 48 h; yeast lacking PDR1 and PDR3 efflux regulators. inhibition, % at 9.4 µM. 310,000 tested, 0.32% active. AID 504621;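 active = every replicate shows inhibition above about 80%, whatever the replicate mean, limit read from the data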;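 also: 0% = DMSO neutral controls and 100% = 20 µM radicicol positive controls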
tim23-1 inh – inhibits growth of tim23-1 mutant yeast. 330,000 tested, 1.3% active. inhibition, % at 20 µM. AID 463212. S. cerevisiae tim23-1 growth, BacTiter-Glo luminescence, 24 h;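 active = growth inhibition of the mutant yeast at or above 50%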;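 also: temperature-sensitive mutant grown at 25 °C; plate controls were DMSO-treated mutant yeast for no effect and medium wells lacking yeast for full effect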
V-ATPase pHluor – regulators of yeast V-ATPase proton transport | S. cerevisiae, pHLuorin cytosolic pH fluorescence | response, % at 10 µM | 350,000 tested, 0.37% active | AID 504577; in the data active = response mostly above about 7.3%, no sharp cut-off; inactive = mostly below about 5.4%; also: actives read high
VATPase regulator – yeast V-ATPase proton transport regulation. shares compounds with V-ATPase pHluor. S. cerevisiae pHLuorin cytosolic pH. response, % at 10 µM. 980 tested, 2% active. AID 602197; in the data active = response above about 24%;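 also: plate controls were vehicle wells for no effect and positive control wells for full effect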
* hit, by the source's call; / = not tested or not shown. Hits are enriched below; roughly 4.6% of the tested compounds scored in any of these assays.

SMILES | SKKanGAS inh | TIM10 inh | tim10-1 inh | PfHsp90 set2 | tim23-1 inh | V-ATPase pHluor | VATPase regulator
CCn1nc(NS(=O)(=O)c2ccc([N+](=O)[O-])cc2)c2cc3ccccc3nc21 | 8 | 11 | 2 | -6 | 9 | -2 | /
O=C(NCCCCNC(=O)c1ccc(F)cc1)c1ccc(F)cc1 | -7 | -37 | -31 | 10 | -12 | 1 | 0
COC(=O)Cc1ccc(NC(=S)NCCO)cc1 | 1 | 9 | 21 | 0 | -5 | -3 | /
Cc1ccc(/C=N/Nc2cccc3cccnc23)c(O)c1 | -13 | 8 | 35 | / | 15 | 6 | /
O=C(Nc1cc(S(=O)(=O)Nc2ccc(Cl)cc2)ccc1N1CCCCC1)c1ccc(F)cc1Cl | 34 | 9 | 10 | 3 | 28 | 1 | /
COc1ccc(O)c(/C=N/NC(=S)NCCc2ccccc2)c1 | 1 | 23 | 27 | -88 | 10 | -57 | /
Cc1ccc(O)c(C2=Nc3ccccc3N=C(c3ccc([N+](=O)[O-])cc3)C2)c1 | 3 | -31 | 5 | -11 | -25 | -1 | /
O=C(CCCN1Cc2ccccc2C1)c1ccc(F)cc1 | -1 | 10 | 7 | 15 | 7 | 3 | -8
c1ccc(-c2nc(-n3ccnc3)nc(-n3ccnc3)n2)cc1 | 14 | -29 | 21 | / | 48 | 4 | /
Cc1ccc(Cc2c(-c3ccc(F)cc3)nc3cc(C)ccn23)cc1 | / | / | / | / | / | 0 | /
CCCCCOc1ccc2oc(=O)c3c(c2c1)CCCN3C(=O)CN1CCCC(C(=O)OCC)C1 (stereo not drawn) | 5 | 34 | 27 | 61 | 47 | 13* | 2
Cc1ccc(C(=O)Nc2ncc(C)s2)o1 | 13 | 5 | 28 | 10 | 23 | 8.8* | 0
COc1cccc(C2=NOC(C(=O)Nc3ccc(C(C)=O)cc3)C2)c1 (stereo not drawn) | 0 | 14 | 22 | / | 19 | 13* | 4
COCCNC(=S)N(CCc1c(C)[nH]c2ccccc12)Cc1ccco1 | 0 | 17 | 4 | -6 | 24 | 11* | -3
CCCN(CC(=O)Nc1ccccc1C)C(=O)c1ccc(NC2CC2)c([N+](=O)[O-])c1 | 4 | 7 | 10 | -40 | 12 | -3 | /
O=C([O-])c1ccccc1-[n+]1c(-c2ccccc2)cc(-c2ccccc2)cc1-c1ccccc1 | -1 | 9 | 1 | 7 | 4 | -1 | /
CCOc1ccc(NC(=O)CCC(=O)N/N=C(\C)c2cccs2)cc1 | -3 | 6 | -13 | 5 | -1 | 8.8* | 1
Cc1cccc(-n2nc([N+](=O)[O-])c(=NC3CCN(Cc4ccccc4)CC3)n2O)c1 | -1 | 3 | 2 | -9 | 15 | 13* | -2
COc1ccc(C(=O)Nc2ccc(NC(=O)c3cc(OC)c(OC)c(OC)c3)cn2)cc1 | 0 | -4 | -5 | -69 | 2 | -1 | /
Cc1ccc(S(=O)(=O)N2CCN(C(=O)COC(=O)CCOc3ccccc3C)CC2)cc1 | -7 | 0 | 21 | -4 | 9 | 12* | 3
COc1cccc(C2CC(c3cccs3)=NN2C(=O)CSc2nc3ccccc3s2)c1OC (stereo not drawn) | 5 | 12 | 31 | -9 | 25 | -2 | /
CN1CCN(CCCC(=O)c2ccc(F)cc2)CC1 | 2 | -3 | 7 | 39 | 8 | 4 | 0
COCCN1CCN(C(=O)C2CCC(=O)N(CCc3cccc(F)c3)C2)CC1 (stereo not drawn) | 2 | 8 | -4 | 12 | -7 | 7.4* | -7
COc1ccc(NC(C)C(=O)Nc2cccc(S(=O)(=O)N3CCOCC3)c2)cc1OC (stereo not drawn) | / | 3 | -14 | 2 | -4 | 1 | /
O=C(CCN1C(=O)/C(=C\c2cccs2)SC1=S)Nc1ccccn1 | 4 | 1 | -3 | -5 | 3 | 6.2* | -3
CCOc1ccc(NC(=O)CSc2nc(N3CCOCC3)nc(N3CCOCC3)n2)cc1 | 3 | 14 | 10 | -5 | 14 | 8.7* | 1
O=C(NCc1cccc(F)c1)C1CCN(C(=O)c2sccc2-n2cccc2)CC1 | -2 | 0 | 18 | 1 | 11 | -1 | /
CCOc1ccc(NC(=O)CCC(=O)NNC(=O)c2ccco2)cc1 | -4 | 4 | 7 | -9 | 6 | 9.2* | 3
